# C diff growth – inhibitors of Clostridium difficile growth | hit rate 0.25% among 86,000 | growth activity, negative = inhibition, % at 16 µg/mL (by protocol) | Clostridium difficile clinical isolate growth, OD600, 24 h; stronger effect = lower value;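 active = mean growth activity at or below -80% and every replicate also at or below -80%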;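 note: 0% = DMSO wells and -100% = levofloxacin 16 µg/mL wells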
# Tcruzi prolif – T. cruzi proliferation inhibition; T. cruzi beta-gal in NIH3T3, GalScreen luminescence, 90 h; inhibition, % at 8.34 µM; hit rate 5.9% among 77,000; AID 624255;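 active = mean inhibition above about 93%, with at least 55% of replicates each passing it, limit read from the data, passing the limit was not always enough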
# Pf Dd2 inh – P. falciparum Dd2 growth inhibition | SYBR Green, 72 h; stronger effect = lower value | hit rate 2.3% among 94,000 | activity change, % at 10 µM | AID 1159554; in the data active = activity change below about -80%
# Starred values were filed as active, the others as inactive; nt = not tested or not shown. Compounds with a hit are over-represented: about 6.8% of the library has one in this group of screens.
SMILES,C diff growth,Tcruzi prolif,Pf Dd2 inh
C[C@@H]1CN([C@@H](C)CO)C(=O)c2cc(-c3ccc(F)cc3)cnc2O[C@@H]1CN(C)C(=O)Nc1ccccc1F,0.7,51.3,-13.3
O=C(C1CC1)N1CC[C@@H]2[C@H](CO)Nc3ccc(-c4ccc(F)cc4)cc3[C@@H]21,-12.6,42.4,-0.3
COc1ccc2c3c(n(C)c2c1)[C@H](CO)N(C(=O)Nc1ccc(F)cc1)CC31CCN(Cc2cccnc2)CC1,2.7,nt,-90.4*
COc1ccc2c3c([nH]c2c1)[C@@H](CO)N(Cc1ccccc1F)CC31CCN(C(=O)C2CCOCC2)CC1,3.0,nt,-91.1*
COc1ccc(NC(=O)N(C)C[C@H]2OCCCC[C@@H](C)Oc3ccc(NC(=O)Nc4ccc(C(F)(F)F)cc4)cc3C(=O)N([C@H](C)CO)C[C@H]2C)cc1,6.0,115.8*,-83.1*
N#Cc1ccc(-c2ccc3c(c2)[C@@H]2[C@@H](CCN2S(=O)(=O)c2ccccc2F)[C@@H](CO)N3)cc1,-1.9,31.8,11.7
COc1ccc(S(=O)(=O)Nc2ccc3c(c2)C(=O)N([C@@H](C)CO)C[C@H](C)[C@H](CN(C)C(=O)Nc2cccc4ccccc24)OCCCC[C@@H](C)O3)cc1,-7.4,nt,-82.3*
C[C@@H]1CN([C@H](C)CO)C(=O)c2cc(NC(=O)CCC(F)(F)F)ccc2O[C@@H](C)CCCCO[C@@H]1CN(C)S(=O)(=O)c1cccs1,5.6,68.3,-84.7*
O=C(Nc1ccccc1)N[C@H]1CC[C@H](CCNS(=O)(=O)c2cccc(F)c2)O[C@@H]1CO,-7.5,18.5,-1.6
CNC(=O)C[C@@H]1CC[C@@H]2[C@H](COc3ccc(NC(=O)Nc4ccc(F)cc4)cc3C(=O)N2C)O1,-6.4,25.4,-36.0
C[C@@H]1CN([C@@H](C)CO)C(=O)c2cc(NC(=O)Cc3cn(C)c4ccccc34)ccc2O[C@H]1CN(C)S(=O)(=O)c1ccccc1,6.3,38.8,-22.1
CC(C)NC(=O)N(C)C[C@H]1Oc2ccc(NC(=O)Cc3cn(C)c4ccccc34)cc2CC(=O)N([C@H](C)CO)C[C@@H]1C,1.1,-14.3,-6.3
COc1ccc(CN(C)C[C@@H]2Oc3c(NC(=O)Nc4ccc(OC)cc4)cccc3C(=O)N([C@H](C)CO)C[C@H]2C)cc1,-0.6,-8.8,-0.7
Cc1ccc(S(=O)(=O)Nc2ccc3c(c2)CC(=O)N([C@H](C)CO)C[C@H](C)[C@H](CN(C)Cc2ccc(C(=O)Nc4ccccc4N)cc2)O3)cc1,-5.0,76.4,-88.1*
CC(C)(C)[S@@](=O)N1Cc2cc(C(=O)NCCc3ccncc3)nc(-c3cccc(-c4ccccc4)c3)c2[C@H]1CCO,-6.2,nt,-85.5*
C[C@H]1CCCCO[C@H](CN(C)C(=O)CCCN(C)C)[C@@H](C)CN([C@@H](C)CO)C(=O)c2cc(NC(=O)Nc3ccccc3)ccc2O1,4.2,-41.1,19.6
COc1ccc(S(=O)(=O)N(C)C[C@H]2OCCCC[C@H](C)Oc3ccc(NC(=O)NC4CCCCC4)cc3C(=O)N([C@@H](C)CO)C[C@H]2C)cc1,3.7,67.1,-81.4*
C[C@@H]1CN([C@H](C)CO)C(=O)c2cc(NC(=O)Nc3ccc4c(c3)OCO4)ccc2O[C@@H]1CN(C)C(=O)NC1CCCCC1,0.9,0.3,-10.7
C[C@H](CO)N1C[C@H](C)[C@@H](CN(C)C(=O)C2CC2)OCc2ccccc2-c2c(n(C)c3ccccc23)C1=O,5.9,89.0,-21.7
C[C@H](CO)N1C[C@H](C)[C@@H](CN(C)Cc2ccc(Cl)c(Cl)c2)Oc2ccc(NC(=O)Nc3ccccc3)cc2C1=O,11.1,-137.9,-0.2
C[C@@H]1CN([C@@H](C)CO)C(=O)c2cc(NC(=O)Cc3ccccc3)ccc2O[C@@H]1CN(C)S(=O)(=O)c1ccc(F)cc1,-6.2,15.3,-0.4
C[C@@H]1CCCCO[C@H](CN(C)C(=O)Nc2ccc3c(c2)OCO3)[C@H](C)CN([C@H](C)CO)C(=O)c2cc(NC(=O)C3CCCCC3)ccc2O1,-4.5,46.9,-86.0*
COCCN(C[C@H]1N[C@H](CO)[C@@H]1c1ccc(-c2cccc(F)c2)cc1)C(C)=O,-3.5,86.6,-10.4
C[C@@H](NC(=O)C[C@H]1CC[C@@H](NS(=O)(=O)c2cccc(F)c2)[C@@H](CO)O1)c1ccccc1,-2.2,-14.9,-4.1
COc1ccc(NC(=O)Nc2cccc3c2O[C@H](CN(C)Cc2ccc(C(=O)Nc4ccccc4N)cc2)[C@@H](C)CN([C@H](C)CO)C3=O)cc1,11.3,nt,-83.5*
SMILES,C diff growth,Tcruzi prolif,Pf Dd2 inh
C[C@@H]1CN([C@H](C)CO)C(=O)c2cc(NC(=O)Nc3ccc4c(c3)OCO4)ccc2O[C@@H](C)CCCCO[C@H]1CN(C)S(=O)(=O)c1ccc(F)cc1,-7.2,73.6,-71.1
C[C@@H]1CN([C@@H](C)CO)C(=O)Cc2cc(NC(=O)Nc3ccc(C(F)(F)F)cc3)ccc2O[C@H]1CN(C)CC1CCCCC1,19.9,-25.5,-87.2*
CC(C)NC(=O)N(C)C[C@@H]1OCCCC[C@H](C)Oc2ccc(NC(=O)c3ccncc3)cc2C(=O)N([C@H](C)CO)C[C@@H]1C,-0.8,20.1,9.2
CCNC(=O)Nc1ccc2c(c1)C(=O)N(C)[C@@H]1CC[C@H](CC(=O)NC3CCCCC3)O[C@@H]1CO2,-0.7,13.6,8.4
Cc1ccc(S(=O)(=O)N(C)C[C@@H]2OCCCC[C@@H](C)Oc3ccc(NC(=O)Nc4ccc(F)cc4)cc3C(=O)N([C@@H](C)CO)C[C@H]2C)cc1,nt,nt,-58.5
CN(C)C(=O)c1ccc(-c2ccccc2[C@H]2[C@H](C#N)N(C(=O)C3CCCCC3)[C@H]2CO)cc1,-15.7,nt,-21.6
CCNC(=O)c1cc2c(c(-c3cccc(-c4cc5ccccc5o4)c3)n1)[C@@H](CCO)N(C(=O)NC(C)C)C2,-13.5,nt,-76.0
CO[C@@H]1CN(C)C(=O)c2cc(NC(=O)Nc3ccccc3F)ccc2OC[C@H](C)N(C(C)=O)C[C@H]1C,2.4,18.8,-53.6
C[C@H]1CCCCO[C@H](CN(C)C(=O)Nc2ccc(C(F)(F)F)cc2)[C@@H](C)CN([C@@H](C)CO)C(=O)c2cc(NS(=O)(=O)c3ccc(F)cc3)ccc2O1,0.1,93.5,-81.8*
CCC(=O)N1CC2(CN(C(=O)Nc3ccc(F)cc3)C2)c2c([nH]c3cc(OC)ccc23)[C@H]1CO,5.6,nt,-52.0
CC(C)NC(=O)Nc1ccc2c(c1)C(=O)N([C@@H](C)CO)C[C@H](C)[C@@H](CN(C)S(=O)(=O)c1ccc(Cl)cc1)O2,7.7,-1.2,-41.2
C[C@H]1CCCCO[C@@H](CN(C)C)[C@@H](C)CN([C@@H](C)CO)C(=O)c2cc(NS(=O)(=O)c3cn(C)cn3)ccc2O1,9.7,10.6,19.6
C[C@H]1CN([C@@H](C)CO)C(=O)c2cccc(NC(=O)CCCCCC(=O)Nc3ccccc3N)c2O[C@@H]1CN(C)Cc1ccc(-c2ccccc2)cc1,-14.3,nt,-92.7*
COCC(=O)Nc1ccc2c(c1)OC[C@H](C)N(Cc1cccnc1)C[C@H](C)[C@H](OC)CN(C)C2=O,4.5,7.0,-9.1
COc1ccc2c3c(n(C)c2c1)[C@@H](CO)N(C(=O)Nc1ccc(F)cc1)CC31CCN(Cc2cccnc2)CC1,-7.6,nt,-89.0*
